Here are results for six compounds from PubChem BioAssay (EPA / NIEHS).

Calls of active or inactive are those of the source. How the source made its calls: active means hit-call score of the fitted dose curve at least 0.9, where 1 is the maximum; inactive means score below 0.9.

A short description of one test: CCTE_Shafer_MEA_acute_per_network_burst_spike_number_mean: CCTE's Neural Acute Assay for Average Number of Spikes in a Network Burst, Shafer Lab (AID 2284019). In outline: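 Percent change from baseline in mean spikes per network burst, spikes detected at 8x rms noise. Each compound at 0.03-40 uM in at least three wells of rat cortical cultures, recorded 40 min before and 40 min during exposure.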
`O=P(OC(CCl)CCl)(OC(CCl)CCl)OC(CCl)CCl`: the compound was classed as inactive.

With `CC(C)=CCCC(C)=CC=O`, the call was inactive.

Turning to `CCCCCCCCCCCCc1ccccc1`, the outcome was inactive.

On to `Cn1c(=O)c2c(ncn2C)n(C)c1=O`, for which the result was inactive.

For `CCC(C)(C)C(=O)O[C@H]1C[C@@H](C)C=C2C=C[C@H](C)[C@H](CC[C@@H]3C[C@@H](O)CC(=O)O3)[C@H]21`, the result was inactive.

Consider `Cn1cnc([N+](=O)[O-])c1Sc1ncnc2nc[nH]c12`, for which the outcome was inactive.

Another test in a line: CCTE_Shafer_MEA_acute_per_network_burst_spike_number_std: CCTE's Neural Acute Assay for Standard Deviation of Number of Spikes in a Network Burst, Shafer Lab (AID 2284020).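 Further: fitted for decrease in spike-number SD versus DMSO so actives lower it.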 A digest of the protocol:
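Endpoint: percent change from 40 min baseline in standard deviation of spikes per network burst, after 40 min compound exposure (0.03-40 uM, 37 C). Cortical rat neurons on MEA at DIV 13 or 15; spikes detected at 8x rms noise, 300-5000 Hz band-pass.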
With `O=P(OC(CCl)CCl)(OC(CCl)CCl)OC(CCl)CCl`, the result was inactive.

For the compound `CC(C)=CCCC(C)=CC=O`, the result was inactive.

`CCCCCCCCCCCCc1ccccc1`: the result was inactive.

In the case of `Cn1c(=O)c2c(ncn2C)n(C)c1=O`, the compound was classed as inactive.

`CCC(C)(C)C(=O)O[C@H]1C[C@@H](C)C=C2C=C[C@H](C)[C@H](CC[C@@H]3C[C@@H](O)CC(=O)O3)[C@H]21`: the compound was classed as inactive.

As for `Cn1cnc([N+](=O)[O-])c1Sc1ncnc2nc[nH]c12`, the compound was classed as inactive.

The next test is described as follows: CCTE_Shafer_MEA_acute_per_network_burst_electrodes_number_mean: CCTE's Neural Acute Assay for Mean Number of Electrodes in a Network Burst, Shafer Lab (AID 2284021).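 Further: curves fitted for decreases only so hits reduce electrodes per burst.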 A digest of the protocol: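 Rat primary cortical neurons on 16-electrode MEA wells were recorded 40 min at baseline on DIV 13 or 15, then 40 min after compound (0.03-40 uM), at 37 C. Value is percent change per well, fitted in loss direction versus DMSO.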
In the case of `O=P(OC(CCl)CCl)(OC(CCl)CCl)OC(CCl)CCl`, the outcome was inactive.

As to `CC(C)=CCCC(C)=CC=O`, the compound was called inactive.

Consider `CCCCCCCCCCCCc1ccccc1`, for which the compound was classed as inactive.

As to `Cn1c(=O)c2c(ncn2C)n(C)c1=O`, the result was inactive.

With `CCC(C)(C)C(=O)O[C@H]1C[C@@H](C)C=C2C=C[C@H](C)[C@H](CC[C@@H]3C[C@@H](O)CC(=O)O3)[C@H]21`, the call was inactive.

As for `Cn1cnc([N+](=O)[O-])c1Sc1ncnc2nc[nH]c12`, the outcome was inactive.

The next test can be described thus: CCTE_Shafer_MEA_acute_network_burst_percentage: CCTE's Neural Acute Assay for Percentage of Network Bursts, Shafer Lab (AID 2284022).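 Further: curves fitted for loss so actives lower network burst percentage.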 A digest of the protocol: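 Primary rat cortical neurons on 16-electrode MEA wells, treated on DIV 13 or 15 with compound (0.03-40 uM); 40-min baseline and 40-min post-exposure recordings at 37 C. Value is percent change in spikes within network bursts versus baseline, DMSO negative control.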
`O=P(OC(CCl)CCl)(OC(CCl)CCl)OC(CCl)CCl`: the call was inactive.

With `CC(C)=CCCC(C)=CC=O`, the outcome was inactive.

For `CCCCCCCCCCCCc1ccccc1`, the compound was classed as inactive.

Regarding `Cn1c(=O)c2c(ncn2C)n(C)c1=O`, the result was inactive.

With `CCC(C)(C)C(=O)O[C@H]1C[C@@H](C)C=C2C=C[C@H](C)[C@H](CC[C@@H]3C[C@@H](O)CC(=O)O3)[C@H]21`, the compound was classed as inactive.

On to `Cn1cnc([N+](=O)[O-])c1Sc1ncnc2nc[nH]c12`, for which the compound was classed as inactive.

The nature of a further test: CCTE_Shafer_MEA_acute_cross_correlation_area: CCTE's Neural Acute Assay for Area of Cross Correlation, Shafer Lab (AID 2284024).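 Further: area under pooled inter-electrode spike cross-correlation near zero lag as percent change from own baseline; curves fitted for loss of cross-correlation area so actives lower synchrony.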 In outline: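 Primary rat cortical neurons on 48-well MEA plates (16 electrodes/well) were recorded 40 min at baseline on DIV 13 or 15, then 40 min with compound (0.03-40 uM) at 37 C; cross-correlation area expressed as percent change from baseline.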
For `O=P(OC(CCl)CCl)(OC(CCl)CCl)OC(CCl)CCl`, the compound was called inactive.

Regarding `CC(C)=CCCC(C)=CC=O`, the outcome was inactive.

On to `CCCCCCCCCCCCc1ccccc1`, for which the outcome was inactive.

Regarding `Cn1c(=O)c2c(ncn2C)n(C)c1=O`, the compound was classed as inactive.

As for `CCC(C)(C)C(=O)O[C@H]1C[C@@H](C)C=C2C=C[C@H](C)[C@H](CC[C@@H]3C[C@@H](O)CC(=O)O3)[C@H]21`, the outcome was inactive.

As to `Cn1cnc([N+](=O)[O-])c1Sc1ncnc2nc[nH]c12`, the compound was called inactive.
